The results in this text go back to PubChem BioAssay (NCI).

Among the test systems are HCT-15 colon; HT29 colon; SNB-75 CNS; SNB-19 CNS; U251 CNS; PC-3 prostate; SK-MEL-5 melanoma; UACC-62 melanoma; LOX IMVI melanoma; SK-MEL-2 melanoma; EKVX NSCLC; SN12C renal; TK-10 renal; ACHN renal; CAKI-1 renal; A498 renal; CCRF-CEM leukemia; MOLT-4 leukemia; UO-31 renal; SK-MEL-28 melanoma.
What all share (assay): NCI-60 one-dose screen, 48 h (100 = growth as untreated, 0 = no growth, -100 = all killed)
What all share (conditions): 10 µM unless noted

The panel holds about 83,000 compounds, 20% with a hit somewhere; the sample as a whole holds those more often.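 Assay: single dose, 48 h. Readout: percent growth (0 = no net growth; negative = cell death). Active: <10.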 Unmarked numbers belong to inactive results. The source made the active and inactive calls.

Regarding `Cc1cnc2nc(-c3ccc(N(C)C)cc3)cn2c1`, the growth in the assay with HCT-15 colon was 107%; in the assay on HT29 colon it was 112%; in the assay with SNB-75 CNS, 133%; with SNB-19 CNS, 107%; in the assay on U251 CNS it was 110%; in the assay on PC-3 prostate, 121%. Also, the growth was 99.4% in the assay with SK-MEL-5 melanoma; 96% in the assay with UACC-62 melanoma; 106% in the assay on LOX IMVI melanoma; 101% in the assay on SK-MEL-2 melanoma; 91.7% in the assay on EKVX NSCLC; 103% in the assay with SN12C renal. The growth in the assay on TK-10 renal is 97.6%; in the assay on ACHN renal, 112%; with CAKI-1 renal, 108%; in the assay on A498 renal, 107%; in the assay on CCRF-CEM leukemia, 83.3%; with MOLT-4 leukemia it was 91.9%.
Regarding `C[C@H]1c2cccc(O)c2C(O)=C2C(=O)[C@]3(O)C(O)=C(C(N)=O)C(=O)[C@@H](N(C)C)[C@@H]3[C@@H](O)[C@@H]21`, the growth was 31.2% with HCT-15 colon; 39.6% in the assay with HT29 colon; 47.3% in the assay on SNB-75 CNS; 69.9% with SNB-19 CNS; 33.1% with U251 CNS; 42.3% with PC-3 prostate. In addition, the growth in the assay with SK-MEL-5 melanoma is 9.29% (active); in the assay on UACC-62 melanoma it was 34.1%; in the assay on LOX IMVI melanoma, 31.5%; in the assay with SK-MEL-2 melanoma it was 56.1%; with EKVX NSCLC, 46.7%; in the assay on SN12C renal, 53.6%. Moreover, the growth in the assay with UO-31 renal was 32.6%; with ACHN renal, 27.1%; with CAKI-1 renal it was 14%; in the assay on A498 renal, 59.9%; in the assay with CCRF-CEM leukemia, 39.1%; in the assay with MOLT-4 leukemia it was 51.5%.
Consider `COc1ccc(C2=NN(C=O)C(c3cccc(Nc4ccnc5cc(Cl)ccc45)c3)C2)cc1` (stereo unspecified), for which the growth in the assay on HCT-15 colon is 16.6%; in the assay on HT29 colon, 4.88% (active); in the assay on SNB-75 CNS, 8.36% (active); in the assay with SNB-19 CNS, 40%; in the assay with U251 CNS it was 19.6%; in the assay with PC-3 prostate, 22.8%. Further, the growth with SK-MEL-5 melanoma was -21.5% (active); with UACC-62 melanoma it was 32.3%; in the assay on LOX IMVI melanoma, 25%; in the assay with EKVX NSCLC, 36.1%; with SN12C renal, 36.1%; with UO-31 renal, 31.2%. Also, the growth was 37.1% in the assay on TK-10 renal; 35.9% in the assay on ACHN renal; 27.4% in the assay on A498 renal; 17.1% with CCRF-CEM leukemia; 9.88% (active) in the assay with MOLT-4 leukemia.
As for `O=C(COc1ccc(/C=C2\Oc3ccc4ccccc4c3C2=O)cc1)c1ccc(Cl)cc1`, the growth was 92% in the assay with HCT-15 colon; 87.2% in the assay on HT29 colon; 83% in the assay on SNB-75 CNS; 98.3% in the assay on SNB-19 CNS; 94.7% in the assay with U251 CNS; 93.8% with PC-3 prostate. Further, the growth in the assay on SK-MEL-5 melanoma is 92.6%; with UACC-62 melanoma, 94.3%; in the assay on LOX IMVI melanoma it was 53.7%; with SK-MEL-2 melanoma, 73.8%; in the assay on EKVX NSCLC, 103%; with SN12C renal it was 98.9%. For the same compound, the growth in the assay on UO-31 renal was 5.25% (active); with TK-10 renal, 114%; with ACHN renal it was 107%; with CAKI-1 renal, 98.8%; in the assay with A498 renal, 155%; in the assay with CCRF-CEM leukemia it was -26.9% (active). The growth with MOLT-4 leukemia is 33.8%.
With `Cc1sc2nc(NCCc3cccs3)[nH]c(=O)c2c1C`, the growth in the assay with HCT-15 colon was 59.6%; in the assay with HT29 colon, 85.1%; with SNB-75 CNS, 90.1%; with SNB-19 CNS it was 90.2%; with U251 CNS it was 75.8%; in the assay with PC-3 prostate it was 71.9%. Further, the growth was 90.8% in the assay on SK-MEL-5 melanoma; 63.1% in the assay with UACC-62 melanoma; 88.7% in the assay with LOX IMVI melanoma; 100% in the assay with SK-MEL-28 melanoma; 85.5% in the assay on EKVX NSCLC; 90% in the assay on UO-31 renal. Further, the growth is 96.8% with TK-10 renal; 96.1% with ACHN renal; 70.7% in the assay with A498 renal; 81.9% in the assay on CCRF-CEM leukemia; 75.3% in the assay with MOLT-4 leukemia.
Regarding `O=C(Nc1nn2c(-c3cc(C(F)(F)F)cc(C(F)(F)F)c3)nnc2s1)C1CCCC1`, the growth with HCT-15 colon was 13.6%; in the assay with HT29 colon it was -28.7% (active); in the assay with SNB-75 CNS it was 37.9%; in the assay with SNB-19 CNS, 26.6%; in the assay on U251 CNS, 4.37% (active); in the assay with PC-3 prostate it was 8.85% (active). Also, the growth was -69.6% (active) in the assay on SK-MEL-5 melanoma; 7.5% (active) in the assay on UACC-62 melanoma; 13.1% with LOX IMVI melanoma; 30.4% in the assay on SK-MEL-28 melanoma; 21.7% with EKVX NSCLC; 8.94% (active) in the assay on UO-31 renal. Besides, the growth in the assay on TK-10 renal is -30.4% (active); in the assay on ACHN renal, 8.22% (active); in the assay on CAKI-1 renal it was 7.75% (active); in the assay on A498 renal, -21.8% (active); in the assay on CCRF-CEM leukemia, 13.8%; with MOLT-4 leukemia, -10.2% (active).
In the case of `C/C(=C\CCc1ccoc1)CC/C=C(\C)CCCNc1ccc(F)cc1`, the growth in the assay with HCT-15 colon is 93.3%; in the assay with HT29 colon, 78.8%; in the assay on SNB-75 CNS, 94.3%; with SNB-19 CNS, 97.7%; with U251 CNS, 94.2%; in the assay with PC-3 prostate, 94.9%. The growth in the assay with SK-MEL-5 melanoma is 99.9%; in the assay on UACC-62 melanoma, 83.8%; in the assay on SK-MEL-28 melanoma, 96.6%; with SK-MEL-2 melanoma, 106%; in the assay on SN12C renal it was 76.2%; in the assay on UO-31 renal, 54.6%. The growth was 113% in the assay with TK-10 renal; 97.9% with ACHN renal; 88.7% with CAKI-1 renal; 79.7% in the assay on A498 renal; 58.7% in the assay with CCRF-CEM leukemia; 59.6% with MOLT-4 leukemia.
Consider `COC(=O)[C@H](Cc1cn(C)cn1)NC(=O)[C@H](Cc1ccccc1)NC(=O)Nc1cc(C(F)(F)F)cc(C(F)(F)F)c1`, for which the growth in the assay on HCT-15 colon was -77.3% [100 µM] (active); in the assay with HT29 colon, -82.4% [100 µM] (active); in the assay on SNB-75 CNS it was -98.2% [100 µM] (active); with SNB-19 CNS, -95.9% [100 µM] (active); in the assay with U251 CNS, -95.6% [100 µM] (active); in the assay with PC-3 prostate, -95.6% [100 µM] (active). Further, the growth is -97.1% [100 µM] (active) in the assay with SK-MEL-5 melanoma; -97.4% [100 µM] (active) in the assay on UACC-62 melanoma; -84.7% [100 µM] (active) with LOX IMVI melanoma; -94.9% [100 µM] (active) in the assay on SK-MEL-2 melanoma; -96.1% [100 µM] (active) with SN12C renal; -93.4% [100 µM] (active) with UO-31 renal. Besides, the growth in the assay with TK-10 renal is -97.9% [100 µM] (active); in the assay on ACHN renal, -96.3% [100 µM] (active); in the assay on A498 renal, -90.6% [100 µM] (active); in the assay with MOLT-4 leukemia, -55% [100 µM] (active).
In the case of `CCOC(=O)/C(=C/CC/C(C)=C/CC/C(C)=C/CCc1ccoc1)CC(=O)N1CCCCC1`, the growth is 69.2% with HCT-15 colon; 55.5% in the assay with HT29 colon; 82.6% with SNB-75 CNS; 36% with SNB-19 CNS; 66.6% in the assay with U251 CNS; 28.7% in the assay on PC-3 prostate. Besides, the growth in the assay on SK-MEL-5 melanoma was 9% (active); in the assay with UACC-62 melanoma it was 23.8%; in the assay with SK-MEL-28 melanoma, 36.8%; with SK-MEL-2 melanoma it was -19% (active); with SN12C renal it was 47.2%; with UO-31 renal, 25.1%. The growth in the assay with TK-10 renal was 63.7%; in the assay on ACHN renal, 55.2%; with CAKI-1 renal, 60.7%; in the assay on A498 renal, -20.2% (active); in the assay with CCRF-CEM leukemia it was 22.7%; with MOLT-4 leukemia, 0.624% (active).
For the compound `O=CN1N=C(c2ccc(Cl)cc2)CC1c1cccc(Nc2ccnc3cc(Cl)ccc23)c1` (stereo unspecified), the growth with HCT-15 colon is 16.9%; in the assay with HT29 colon, 3.98% (active); in the assay on SNB-75 CNS it was 1.24% (active); in the assay on SNB-19 CNS, 43.3%; in the assay with U251 CNS, 13%; in the assay on PC-3 prostate, 12.8%. In addition, the growth in the assay with SK-MEL-5 melanoma is -63.2% (active); in the assay with UACC-62 melanoma it was 30.3%; in the assay with LOX IMVI melanoma, 11.3%; in the assay with SK-MEL-28 melanoma, 39.3%; with SN12C renal, 34.5%; in the assay with UO-31 renal, 19.5%. The growth in the assay on TK-10 renal is 23%; with ACHN renal, 31.5%; with A498 renal, 9.76% (active); in the assay with CCRF-CEM leukemia, 13.6%; in the assay with MOLT-4 leukemia it was 4.5% (active).
Take `O=C(Nc1ccc(Cl)cc1)Nc1nc2ccc(OC(F)(F)F)cc2o1`: the growth is 77.5% in the assay on HCT-15 colon; 84.7% in the assay with HT29 colon; 97% in the assay on SNB-75 CNS; 93.2% with SNB-19 CNS; 83.1% in the assay on U251 CNS; 44.7% in the assay with PC-3 prostate. The growth was 90.8% in the assay with SK-MEL-5 melanoma; 82.9% in the assay with UACC-62 melanoma; 103% with LOX IMVI melanoma; 131% in the assay with SK-MEL-2 melanoma; 92.5% in the assay on SN12C renal; 87.9% with UO-31 renal. The growth with TK-10 renal was 92.9%; in the assay with ACHN renal, 89.4%; in the assay on CAKI-1 renal it was 92.7%; with CCRF-CEM leukemia, 80.1%; with MOLT-4 leukemia, 76.4%.
As to `OCCCc1n(Cc2ccc3ccccc3c2)c2ccccc2[n+]1Cc1ccc2ccccc2c1`, the growth with HCT-15 colon was 86.4%; in the assay on HT29 colon, 6.48% (active); in the assay with SNB-75 CNS, 19.8%; with SNB-19 CNS it was 3.3% (active); with U251 CNS, 13.6%; in the assay on PC-3 prostate, 22.9%. Also, the growth was -97.8% (active) in the assay on SK-MEL-5 melanoma; -48.2% (active) in the assay on UACC-62 melanoma; -41.9% (active) with LOX IMVI melanoma; 47.6% in the assay on EKVX NSCLC; 8.7% (active) in the assay on SN12C renal; 76.4% with UO-31 renal. Besides, the growth in the assay on TK-10 renal was 37.5%; in the assay on ACHN renal, 81.6%; in the assay with A498 renal, 46%; in the assay on CCRF-CEM leukemia, 30.8%; in the assay on MOLT-4 leukemia it was 19.7%.
For the compound `CCc1nn2c(-c3ccc(Cl)cc3C)c(-c3cc(OC)c(OC)c(OC)c3)nc2s1`, the growth in the assay on HCT-15 colon was 69.8%; in the assay on HT29 colon it was 66.8%; in the assay on SNB-75 CNS, 3.79% (active); in the assay with SNB-19 CNS, 56.8%; in the assay on U251 CNS, 89.7%; in the assay on PC-3 prostate, 64.1%. Besides, the growth is 70.3% in the assay with SK-MEL-5 melanoma; 60% in the assay on UACC-62 melanoma; 77.1% in the assay on LOX IMVI melanoma; 69.6% with SK-MEL-2 melanoma; 80.2% with SN12C renal; 47.1% in the assay on UO-31 renal. Further, the growth in the assay with TK-10 renal was 77.2%; with A498 renal, 74.5%; with CCRF-CEM leukemia, 85.1%; in the assay with MOLT-4 leukemia, 71%.
